Reference: PubChem BioAssay (EPA / NIEHS)
Records with an inconclusive call do not appear. Active and inactive are the calls of the source. Rule for the calls, unless noted: active = hit-call score of the fitted dose curve at least 0.9, where 1 is the maximum; inconclusive = response in the unintended direction; inactive = score below 0.9.

What was measured:
[1] = Tanguay_ZF_120hpf_TRUN_legacy: (Legacy) Oregon State University Tanguay Lab 120 Hour Post-fertilization zebrafish Assay for Truncated Body (AID 2283655)
Method in brief: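 Single dechorionated zebrafish embryos received test chemical from 6 hpf in 0.64% DMSO, kept at 28C. At 120 hpf, brightfield inspection noted any truncated body.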

[2] = Tanguay_ZF_120hpf_NC_legacy: (Legacy) Oregon State University Tanguay Lab 120 Hour Post-fertilization zebrafish Assay for Notochord and Tail Malformation (AID 2283656)
Method in brief: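 Binary notochord-distortion calls, made by brightfield inspection, form the read-out; activity is fitted in the positive direction against DMSO. Exposure ran statically from 6 to 120 hpf at 28C with 0.64% DMSO.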

[3] = read-out: matrix metalloproteinase-1 (MMP1), MMP1 (gene 4312); assay: LTEA_HepaRG_MMP1: Life Technologies and Expression Analysis (LTEA) Assay for matrix metalloproteinase-1 (MMP1) using HepaRG (AID 2283658; active = hit-call score of the fitted dose curve at least 0.9, where 1 is the maximum; inactive = score below 0.9); settings: mRNA level, 48 h; actives raise or lower the signal
Method in brief: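 In this screen, human liver HepaRG cultures receive each chemical in duplicate for 48 h (top 100 uM, 0.5% DMSO). MMP1 expression is then quantified by TaqMan qRT-PCR with ACTB/GAPDH/POLR2A normalization.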

[4] = read-out: ABC Transporter (ABCB1), ABCB1 (gene 5243); assay: CLD_ABCB1_6hr: CellzDirect (CLD) Gene Expression Assay for ABC Transporter (ABCB1) at 6 hours (AID 2283659);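 note: hits raise ABCB1 transcript above the DMSO vehicle baseline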
Method in brief: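 ABCB1 transcript measured by quantitative nuclease protection assay, chemiluminescent read-out, 6 h after dosing human hepatocyte cultures (0.2% DMSO vehicle, daily redosing). Activity fitted as increase over DMSO baseline; cytotoxicity flagged by phase-contrast morphology.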

[5] = read-out: Broad substrate specificity ATP-binding cassette transporter ABCG2 (Homo sapiens) (UniProt Q9UNQ0); assay: CLD_ABCG2_6hr: CellzDirect (CLD) Gene Expression Assay for ABC Transporter (ABCG2) at 6 hours (AID 2283660)
Method in brief: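 ABCG2 mRNA induction measured by qNPA chemiluminescence in human primary hepatocyte cultures, 6 h post-dose. Chemicals tested at several concentrations against a 0.2% DMSO vehicle; positive-direction fit relative to DMSO.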

[6] = tested on: Thyroperoxidase (TPO), gene 54314; assay: CCTE_Simmons_AUR_rTPO: CCTE's Amplex UltraRed Assay for Thyroperoxidase (TPO) Inhibition, Simmons Lab (AID 2283662);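 for AC50: potency for loss of signal meaning inhibition of peroxidase activity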
Method in brief: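 Cell-free peroxidase activity assay using rat thyroid gland microsomes with excess H2O2 (300 uM) and 25 uM Amplex UltraRed. Compounds tested from 5 nM to 87.5 uM; fluorescence measured after 30 min at 37C, analysed relative to DMSO baseline.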

[7] = read-out: alkyl and aryl transferase (GSTA2), GSTA2 (gene 2939); assay: CLD_GSTA2_6hr: CellzDirect (CLD) Gene Expression Assay for alkyl and aryl transferase (GSTA2) at 6 hours (AID 2283666)
Method in brief: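 GSTA2 transcript induction at 6 h, quantified by nuclease protection (qNPA) with chemiluminescent detection, in human liver primary hepatocytes exposed to several compound concentrations with 0.2% DMSO as baseline; phase-contrast morphology annotated apparent cytotoxicity.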

[8] = Tanguay_ZF_120hpf_TR_legacy: (Legacy) Oregon State University Tanguay Lab 120 Hour Post-fertilization zebrafish Assay for Touch Response (AID 2283667)
Method in brief: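 Readout is presence or absence of touch response in 120 hpf zebrafish larvae, assessed by brightfield observation after continuous static exposure at 28C. Final vehicle was 0.64% (vol/vol) DMSO.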

[9] = CLD_ACTIN_24hr: CellzDirect (CLD) Gene Expression Assay for Baseline Control (Actin) at 24 hours (AID 2283670)
Method in brief: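 This 24 h qNPA (S1 nuclease protection, chemiluminescence) actin transcript readout in cultured human liver primary cells serves as baseline control. Signal is fitted upward relative to 0.2% DMSO; chemicals tested at multiple concentrations across two donor preparations.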

[10] = read-out: glucuronosyltransferase (UGT1A1), UGT1A1 (gene 54658); assay: CLD_UGT1A1_6hr: CellzDirect (CLD) Gene Expression Assay for glucuronosyltransferase (UGT1A1) at 6 hours (AID 2283672)
Method in brief: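 UGT1A1 mRNA induction, read by quantitative nuclease protection assay, 6 h after dosing primary human hepatocytes (two donors, 0.2% DMSO vehicle). Gain of signal fitted relative to vehicle.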

[11] = read-out: ABC Transporter (ABCB11), ABCB11 (gene 8647); assay: CLD_ABCB11_24hr: CellzDirect (CLD) Gene Expression Assay for ABC Transporter (ABCB11) at 24 hours (AID 2283674; active = hit-call score of the fitted dose curve at least 0.9, where 1 is the maximum; inactive = score below 0.9)
Method in brief: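 ABCB11 transcript was quantified by qNPA chemiluminescence in cultured human liver hepatocytes 24 hours after dosing. Fresh dosing solutions were applied on consecutive days, against a 0.2% DMSO vehicle. Cytotoxicity was noted by phase-contrast morphology.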

[12] = read-out: Cytochrome P450 2B6 (Homo sapiens) (UniProt P20813); assay: CLD_CYP2B6_6hr: CellzDirect (CLD) Gene Expression Assay for xenobiotic metabolism (CYP2B6) at 6 hours (AID 2283677);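 note: actives raise CYP2B6 transcript above DMSO baseline so AC50 marks an inducer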
Method in brief: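 CYP2B6 transcript levels, read by chemiluminescent qNPA, were fitted for increase versus DMSO baseline; cultured human liver hepatocytes from two donor preparations were harvested 6 h after exposure to test chemicals at multiple concentrations.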

[13] = read-out: Cytochrome P450 2C19 (Homo sapiens) (UniProt P33261); assay: CLD_CYP2C19_6hr: CellzDirect (CLD) Gene Expression Assay for xenobiotic metabolism (CYP2C19) at 6 hours (AID 2283678)
Method in brief: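 CYP2C19 transcript induction was quantified by quantitative nuclease protection assay with chemiluminescent read-out, 6 h after dosing. Cells were primary human hepatocytes from two donor preparations, given fresh dosing solutions daily in 0.2% DMSO vehicle. Activity was relative to DMSO.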

[14] = read-out: xenobiotic metabolism (CYP1A2), CYP1A2 (gene 1544); assay: CLD_CYP1A2_6hr: CellzDirect (CLD) Gene Expression Assay for xenobiotic metabolism (CYP1A2) at 6 hours (AID 2283663);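 for AC50: potency is for induction meaning a rise in mRNA above DMSO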
Method in brief: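 mRNA levels quantified by quantitative nuclease protection assay with chemiluminescence, 6 h after dosing human primary hepatocyte cultures (two donors) across several concentrations, vehicle 0.2% DMSO. Induction fitted upward versus DMSO; phase-contrast cytotoxicity annotated.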

[15] = read-out: xenobiotic metabolism (CYP2C9), CYP2C9 (gene 1559); assay: CLD_CYP2C9_6hr: CellzDirect (CLD) Gene Expression Assay for xenobiotic metabolism (CYP2C9) at 6 hours (AID 2283664)
Method in brief: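 Readout is qNPA chemiluminescence of CYP2C9 mRNA, taken 6 h after dosing of cultured human liver primary cells at several concentrations. Activity is the increase over 0.2% DMSO baseline. Morphology-based cytotoxicity flagged yes/no.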

[16] = read-out: sulfotransferase (SULT2A), SULT2A1 (gene 6822); assay: CLD_SULT2A_6hr: CellzDirect (CLD) Gene Expression Assay for sulfotransferase (SULT2A) at 6 hours (AID 2283669);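 note: hits raise transcript level above the DMSO vehicle baseline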
Method in brief: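 Measured 6 h after dosing, SULT2A1 mRNA in human hepatocyte lysates was quantified by S1 nuclease protection with chemiluminescent detection. Increases fitted against 0.2% DMSO vehicle baseline; phase-contrast cytotoxicity recorded yes/no.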

[17] = read-out: ABC Transporter (ABCB11), ABCB11 (gene 8647); assay: CLD_ABCB11_6hr: CellzDirect (CLD) Gene Expression Assay for ABC Transporter (ABCB11) at 6 hours (AID 2283675);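 note: hits raise ABCB11 mRNA level so AC50 marks induction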
Method in brief: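 Read-out was ABCB11 mRNA gain of signal by quantitative nuclease protection assay, relative to 0.2% DMSO vehicle, 6 h post-dose. Cells were primary human hepatocytes from two donors, treated across multiple concentrations; phase-contrast cytotoxicity noted yes/no.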

[18] = read-out: xenobiotic metabolism (CYP1A1), CYP1A1 (gene 1543); assay: CLD_CYP1A1_24hr: CellzDirect (CLD) Gene Expression Assay for xenobiotic metabolism (CYP1A1) at 24 hours (AID 2283673);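 note: CYP1A1 mRNA level by quantitative nuclease protection with chemiluminescence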
Method in brief: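 Transcript levels were read at 24 h by qNPA chemiluminescence in human liver primary cells. Cells got daily fresh dosing at multiple concentrations (vehicle 0.2% DMSO). Induction fitted upward against DMSO; phase-contrast cytotoxicity annotated.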

Measured: AC50

Cytochrome P450 2C19 (Homo sapiens), sequence (P33261 whole entry, looked up): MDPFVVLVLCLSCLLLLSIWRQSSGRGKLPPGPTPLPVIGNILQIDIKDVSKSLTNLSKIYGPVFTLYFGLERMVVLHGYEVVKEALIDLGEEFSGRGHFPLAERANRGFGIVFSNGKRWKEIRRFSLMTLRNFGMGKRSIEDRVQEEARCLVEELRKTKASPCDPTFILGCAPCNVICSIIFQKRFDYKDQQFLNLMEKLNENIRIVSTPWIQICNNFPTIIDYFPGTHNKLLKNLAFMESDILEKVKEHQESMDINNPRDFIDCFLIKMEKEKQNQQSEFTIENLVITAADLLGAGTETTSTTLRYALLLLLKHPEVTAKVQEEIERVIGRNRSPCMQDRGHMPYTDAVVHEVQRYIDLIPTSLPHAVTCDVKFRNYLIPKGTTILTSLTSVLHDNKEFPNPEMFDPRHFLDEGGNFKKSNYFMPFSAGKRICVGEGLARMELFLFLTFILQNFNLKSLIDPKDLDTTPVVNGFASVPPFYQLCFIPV
Broad substrate specificity ATP-binding cassette transporter ABCG2 (Homo sapiens), sequence (Q9UNQ0 whole entry, looked up): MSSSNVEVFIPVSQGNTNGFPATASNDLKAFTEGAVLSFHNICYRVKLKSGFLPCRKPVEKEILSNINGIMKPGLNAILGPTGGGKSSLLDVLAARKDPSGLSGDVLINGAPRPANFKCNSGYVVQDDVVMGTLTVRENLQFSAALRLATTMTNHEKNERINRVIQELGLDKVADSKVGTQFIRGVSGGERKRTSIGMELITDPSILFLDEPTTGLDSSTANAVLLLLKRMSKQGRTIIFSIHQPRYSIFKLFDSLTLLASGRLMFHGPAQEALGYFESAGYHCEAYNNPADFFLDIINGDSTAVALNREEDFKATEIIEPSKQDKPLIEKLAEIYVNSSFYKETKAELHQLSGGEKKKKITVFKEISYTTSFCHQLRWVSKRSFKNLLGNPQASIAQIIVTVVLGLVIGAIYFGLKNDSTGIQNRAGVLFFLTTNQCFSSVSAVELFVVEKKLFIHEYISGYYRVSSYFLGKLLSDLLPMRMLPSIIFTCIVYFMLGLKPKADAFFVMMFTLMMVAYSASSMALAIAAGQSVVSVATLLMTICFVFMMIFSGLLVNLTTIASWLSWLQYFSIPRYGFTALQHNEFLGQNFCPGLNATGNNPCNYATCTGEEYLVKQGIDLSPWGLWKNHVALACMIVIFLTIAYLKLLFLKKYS

CC1(C(=O)Nc2ccc(O)c(Cl)c2Cl)CCCCC1
not listed: [14] | [15] | [16] | [17] | [18]
inactive: all other assays above

CC[C@H](C)[C@H]1O[C@]2(C=C[C@@H]1C)C[C@@H]1C[C@@H](C/C=C(\C)[C@@H](O[C@H]3C[C@H](OC)[C@@H](O[C@H]4C[C@H](OC)[C@@H](NC)[C@H](C)O4)[C@H](C)O3)[C@@H](C)/C=C/C=C3\CO[C@@H]4[C@H](O)C(C)=C[C@@H](C(=O)O1)[C@]34O)O2
active: [5] 29.5 µM | [14] 10.5 µM | [8] 47.9 nM | [11] 205 nM | [13] 32.6 µM
inactive: [1] | [2] | [3] | [15] | [7] | [9] | [10]

CN(C)NC(=O)CCC(=O)O
not listed: [3] | [6] | [7] | [13] | [15] | [17] | [18]
inactive: all other assays above

CCCSP(=O)(OCC)SCCC
active: [6] 19.4 µM | [12] 0.374 µM
inactive: [1] | [2] | [4] | [5] | [14] | [15] | [10] | [11] | [17]

S=C1NCCN1
inactive: [1] | [2] | [4] | [5] | [7] | [8] | [9] | [11] | [12]
active: [6] 6.05 µM

CCC(=NOC/C=C/Cl)C1=C(O)CC(C2CCOCC2)CC1=O (configuration not stated)
not listed: [3] | [8] | [15] | [16] | [17] | [18]
inactive: all other assays above

COc1cccc(C(=O)NN(C(=O)c2cc(C)cc(C)c2)C(C)(C)C)c1C
active: [18] 36.4 µM | [12] 1.29 µM
not listed: [3] | [6] | [16] | [17]
inactive: all other assays above

CC(C)[C@H](C(=O)O[C@H](C#N)c1cccc(Oc2ccccc2)c1)c1ccc(Cl)cc1
active: [8] 5430 nM | [12] 3.42 µM
inactive: [1] | [2] | [4] | [5] | [14] | [7] | [10]
